Screening data from PubChem BioAssay.
Rango dissoc inh: inhibition of RanGTP-driven Rango-importin beta dissociation | O95149+P62826 | Biochemical FRET Rango-importin beta, RanGTP-induced dissociation | Potency, µM (doses to about 46.1 µM), for inactives: at the top dose activity change, negative = inhibition | 340,000 tested, 0.071% active | AID 540253; also: % of control where 0% means no effect; nearly all actives have a fitted effect of over 45% in size
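Two FRET readings bracket the reaction: one 5 min after compound meets Rango–importin beta, another 45 min after RanGTP-RCC1 (0.6 uM Ran, 0.2 uM RCC1, 2 mM GTP) is added. Only the second defines inhibition.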
ClpP mod: qHTS Assay for Activators of ClpP. ATP-dependent Clp protease proteolytic subunit (Bacillus subtilis (strain 168)), P80244. purified B. subtilis ClpP, FRET peptide cleavage, 20 min. Potency, µM (doses to about 57.5 µM), inactives show at the top dose activity change, negative = active. 340,000 tested, 1.9% active. AID 651965, 2013; active = well fitted falling curve with a large enough effect; inconclusive = small, poorly fitted or top-dose-only effect; inactive = no such curve, though single readings can be large or run the other way; also: the source files actives as falling curves though it sought activators and does not explain the sign; nearly all actives have a fitted effect of over 65% in size
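ClpP 10 microg/mL final, pH 8 Tris/KCl buffer with BSA, glycerol, Tween-20; compound pinned in; FRET-FV substrate; RT 20 min; Ex320/Em430; ΔFRET vs ADEP 5.8 microM, DMSO, no enzyme.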
TSG101-PTAP inh: blocks PTAP/TSG101 interaction to inhibit HIV-1 budding. Fluorescence polarization, FITC-PTAP peptide / Tsg101 binding. Potency, µM (series often up to 115 µM), inactives show top-dose activity change, negative = inhibition, usual class: inhibitors. 340,000 tested, under 10 active; active = well fitted inhibition curve with a large enough effect in the main read-out, with a control signal flat, not every such curve was filed as active; inconclusive = small, poorly fitted or top-dose-only effect, or effect the other way, or a change in a side signal; inactive = no such curve, though single readings can be large or run the other way; also: % of control where 0% means no effect
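Fluorescence anisotropy tracks displacement of a FITC-tagged PTAP peptide (50 nM) from the Tsg101 binding domain (10 uM), following a 20 min room-temperature incubation at pH 7.5.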
Rango complex inh: inhibitors of Rango-importin beta complex formation; Q14974; Rango CFP/YFP FRET sensor + importin beta, 45 min; Potency, µM (highest dose often 92.2 µM), inactives show at the highest dose inhibition of complex formation; 340,000 tested, 0.031% active;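 also: 0% = DMSO wells and 100% = buffer wells lacking importin beta; nearly all actives have a fitted effect of over 15% in size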
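Inhibition scored from the CFP 486 nm/YFP 530 nm FRET ratio 45 min after adding 0.125 microM importin beta to 50 nM Rango biosensor preincubated 5 min with compound (room temperature, PBS with DTT, Tween-20, BSA). No-importin wells as positive control.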
TDP1 inh: inhibitors of human tyrosyl-DNA phosphodiesterase TDP1; Q9NUW8; recombinant TDP1, AlphaScreen DNA substrate cleavage; Potency, µM (top dose mostly 130 µM), for the others: at the highest dose activity change, negative = inhibition, actives largely listed as inhibitors; 350,000 tested, 0.28% active; AID 485290; active = well fitted curve in the direction sought with a large enough effect; inconclusive = small, poorly fitted or top-dose-only effect, or another doubt; inactive = no such curve, though single readings can be large; an effect the other way counts as inactive or inconclusive; also: % is scaled to controls: 0 for no effect and ±100 for the full control effect; nearly all actives have a fitted effect of over 40% in size
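Tdp1 1 nM final; 15 min RT w/ cpd; substrate 15 nM, 5 min; beads 10 ug/ml, 10 min; AlphaScreen read. Neg ctrl: no enzyme.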
12-LOX inh: inhibitors of human 12S-lipoxygenase ALOX12; P18054; purified 12hLO, xylenol orange hydroperoxide absorbance; Potency, µM (highest dose often 108 µM), inactives show at the top dose activity change, negative = inhibition, hits mostly inhibitors; 580,000 tested, 1.1% active; AID 1671190; active = well fitted curve in the direction sought with a large enough effect; inconclusive = small, poorly fitted or top-dose-only effect, or another doubt; inactive = no such curve, though single readings can be large; an effect the other way counts as inactive or inconclusive; also: % is scaled to controls: 0 for no effect and ±100 for the full control effect
Target sequence (P18054 whole entry, looked up): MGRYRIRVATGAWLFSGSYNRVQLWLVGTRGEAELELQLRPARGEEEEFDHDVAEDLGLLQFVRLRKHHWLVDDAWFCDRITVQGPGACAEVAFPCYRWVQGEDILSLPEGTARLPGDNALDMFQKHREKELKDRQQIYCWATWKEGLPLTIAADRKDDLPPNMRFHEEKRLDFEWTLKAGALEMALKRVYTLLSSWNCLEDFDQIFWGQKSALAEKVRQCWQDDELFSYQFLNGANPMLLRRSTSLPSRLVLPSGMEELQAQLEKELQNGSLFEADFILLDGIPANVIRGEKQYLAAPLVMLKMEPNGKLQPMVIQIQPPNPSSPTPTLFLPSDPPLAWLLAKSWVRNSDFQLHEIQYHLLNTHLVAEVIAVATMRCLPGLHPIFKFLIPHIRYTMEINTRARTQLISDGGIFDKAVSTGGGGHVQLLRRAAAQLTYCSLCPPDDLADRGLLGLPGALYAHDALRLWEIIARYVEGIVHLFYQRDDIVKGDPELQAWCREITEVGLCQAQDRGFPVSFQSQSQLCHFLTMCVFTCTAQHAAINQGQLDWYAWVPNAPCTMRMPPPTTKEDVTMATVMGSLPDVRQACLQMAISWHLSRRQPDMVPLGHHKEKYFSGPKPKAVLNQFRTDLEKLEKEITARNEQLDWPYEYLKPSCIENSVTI
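Purified human 12hLO at 150 nM in 25 mM Hepes, 0.01% Triton X-100, pH 7.0, preincubated 15 min at room temperature with compound. Reaction started with 40 uM arachidonic acid, 30 min at room temperature. Hydroperoxide measured by Fe-xylenol orange, 573/405 nm absorbance ratio.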
* hit, by the source's call; ? = inconclusive; . = not tested or not shown; [ ] = remark or other dose. Only some compounds are listed: those with a hit (about 2.4% of all), similar ones and a draw of the others. Unless noted, calls follow the shape of the full dose curve. Potency is read from the fitted curve at half-maximal effect.

SMILES	Rango dissoc inh	ClpP mod	TSG101-PTAP inh	Rango complex inh	TDP1 inh	12-LOX inh
COc1cc(C(=O)NC2CC(C)(C)Cc3c2cnn3-c2ccccc2)cc(OC)c1OC (configuration not stated)	2%	.	4%	1%	0%	10%
COC(=O)C1=C(C)NC(C)=C(C(=O)OC)C1c1ccc(-c2cc(Cl)ccc2Cl)o1	-15%	0%	1%	0%	3%	?
COc1ccccc1Oc1coc2c(CN(C)C)c(O)ccc2c1=O	3%	28µM*	0%	-2%	0%	?
CCOC(=O)Cn1c(=NC(=O)c2nc3ccccc3s2)sc2cc(S(N)(=O)=O)ccc21	-4%	32µM*	-4%	1%	2%	0%
COc1c(C)cccc1C(=O)Nc1ccc(Cl)c(-c2nc3cc(C)ccc3o2)c1	.	25µM*	.	.	5%	-13%
Cc1sc2c3ccsc3ccc2[n+]1C	-8%	.	-4%	-1%	10%	16µM*
Cc1ccc(S(=O)(=O)Nc2nc3ccccc3nc2Nc2ccc3nsnc3c2)cc1	.	.	.	.	.	-4%[22.9 µM]
COc1ccccc1/C=C/C(=O)NC(=S)NC(C)C	4%	-9%	-4%	2%	3%	25µM*
Nc1ccccc1C(=O)NCc1ccc(F)cc1	-1%	5%	-1%	0%	3%	?
Cc1ccc(NC(=O)CN2C(=O)S/C(=C\c3ccc(-c4cccc(C(=O)O)c4C)o3)C2=O)cc1C	?	.	?	?	79µM*	?
O=C(NN=Cc1ccc(F)cc1)c1cccc(S(=O)(=O)N2CCCC2)c1	-18%	0%	-2%	-6%	-2%	16µM*
O=C1NC2(CCN([S+](=O)([O-])c3cccc(C(F)(F)F)c3)C2)N=C1c1ccncc1 (configuration not stated)	.	.	.	.	.	3%
CCCN(CCC)CC(O)CN(c1ccccc1)S(=O)(=O)c1ccc(C)cc1 (configuration not stated)	-10%	-2%	-1%	1%	2%	-6%
CC(C)NC(=O)Nc1ccc(-c2noc(-c3cccs3)n2)cc1	.	.	.	.	.	-5%
COc1ccc(C(=O)N2CC(c3noc(C4CCCN4CC4CC4)n3)C2)cc1 (configuration not stated)	.	.	.	.	.	1%
COc1ccc2nc(Nc3nc4cc5c(cc4s3)OCO5)sc2c1	3%	13µM*	0%	0%	6%	-2%
COc1ccc(/C=C2\SC(N3CCCCC3)=NC2=O)cc1OC	-2%	.	-4%	3%	.	0%
COc1ccc(NS(=O)(=O)c2ccc(S(=O)(=O)N3CCCC3)cc2)cc1	-5%	-5%	-8%	0%	4%	2%
COc1ccc(C2Nc3ccccc3C(=O)N2Cc2ccco2)cc1COc1ccccc1F (configuration not stated)	-15%	14µM*	0%	0%	1%	?
C/C(=N\NC(=O)c1ccc(C)cc1C)c1ccc2c(c1)Nc1ccccc1S2	?	6%	1%	?	5%	-20%
O=c1oc(-c2cccs2)nc2ccc(Br)cc12	-2%	28µM*	-5%	11%	0%	19%
O=C(c1cccc(Cl)c1)N1CCC2(C1)NC(=O)N(Cc1ccc(Cl)cc1)C2=O (configuration not stated)	.	.	.	.	.	40µM*
O=C(NCC1CCCO1)C(c1cccs1)N(Cc1ccccc1Cl)C(=O)c1ccc(-c2ccccc2)[nH]1 (configuration not stated)	-6%	32µM*	1%	-2%	8%	-8%
CCOC(=O)C(C)Sc1ncnc2c1c(-c1ccccc1)cn2-c1ccc(OC)cc1 (configuration not stated)	-9%	25µM*	-2%	-2%	-1%	-7%
CCN1CCN(c2ccc3cc(S(=O)(=O)N4CCOCC4)ccc3n2)CC1	.	.	.	.	.	1.8µM*
Fc1ccccc1COc1ccc2ccccc2c1CNCc1ccccn1	.	.	.	.	.	-13%
CN1CC2=Cc3ccccc3OC23Oc2ccccc2C=C3C1	-8%	3.5µM*	-11%	0%	7%	-11%
